Compound activity (PubChem)
In the library only some 5.4% were active in any assay of this set; here they are far more common.
Sm TGR block – qHTS Assay for the Inhibitors of Schistosoma Mansoni Peroxiredoxins. purified TGR, DTNB reduction, TNB absorbance 405 nm. Potency, µM (highest dose often 114 µM), for the others: at the highest dose activity change, negative = inhibition, most hits filed as inhibitors. Schistosoma mansoni thioredoxin glutathione reductase (TGR), Q962Y6. hit rate 3% among 360,000; active = well fitted inhibition curve with a large enough effect; inconclusive = small, poorly fitted or top-dose-only effect; inactive = no such curve, though single readings can be large or run the other way; note: nearly all actives have a fitted effect of over 60% in size
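TGR 20 nM + NADPH 100 uM (dispensed conc.), cpd preinc 15 min RT; start with NADPH (500 uM addition) then DTNB (15 mM addition). Kinetic TNB absorbance, 405 nm filter. Four-parameter Hill fit across titration.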
FMDV antiviral – High Throughput Screening for Foot and Mouth Disease Virus Antivirals; FMDV antiviral cell-based qHTS; Potency, µM (titrated, usually from 57.9 µM), for the others: at the top dose activity change, negative = inhibition, actives largely listed as inhibitors; hit rate 1.2% among 410,000; AID 1159524, 2015; calls by dose curve; tested in HEK293T cells; note: read-out not given here; nearly all actives have a fitted effect of over 45% in size
MARV entry inh – qHTS for inhibitors of binding or entry into cells for Marburg Virus | Marburg virus pseudotyped entry inhibition, cell reporter | Potency, µM (titrated, usually from 37.8 µM), for inactives: at the top dose activity change, negative = inhibition, actives largely listed as inhibitors | hit rate 1.8% among 300,000 | AID 540276, 2011; calls by dose curve; tested in HEK293 cells
VACV mCherry inh – qHTS for Stage-Specific Inhibitors of Vaccinia Orthopoxvirus: mCherry Reporter Primary qHTS; Vaccinia virus mCherry reporter infection, fluorescence; Potency, µM (highest dose often 36.5 µM), for inactives: top-dose activity change, negative = inhibition, usual class: inhibitors; hit rate 0.63% among 310,000; AID 720579, 2013; calls by dose curve; tested in A549 cells; note: nearly all actives have a fitted effect of over 35% in size
LASV entry inh – qHTS for Inhibitors of binding or entry into cells for Lassa Virus; Lassa virus pseudotype entry inhibition, cell reporter; Potency, µM (top dose mostly 37.9 µM), without a hit: top-dose activity change, negative = inhibition, hits mostly inhibitors; hit rate 1.2% among 300,000; AID 540256, 2011; calls by dose curve; tested in HEK293 cells; note: nearly all actives have a fitted effect of over 50% in size
VACV Venus inh – qHTS for Stage-Specific Inhibitors of Vaccinia Orthopoxvirus: Venus Reporter Primary qHTS; Vaccinia virus Venus reporter expression, fluorescence; hit rate 0.46% among 330,000; Potency, µM (top dose mostly 36.5 µM), without a hit: top-dose activity change, negative = inhibition, hits mostly inhibitors; calls by dose curve; tested in A549 cells; note: nearly all actives have a fitted effect of over 30% in size
* = called active by the depositor; i = inactive; ? = inconclusive; . = not tested or not shown; ! = a repeat was not active; [ ] = another dose, or the depositor's remark. % is set by controls: 0 for no effect and ±100 for the full control effect; potency is the fitted concentration of half-maximal effect.

SMILES | Sm TGR block | FMDV antiviral | MARV entry inh | VACV mCherry inh | LASV entry inh | VACV Venus inh
Clc1ccc(C2=NNC(=NCc3ccc4c(c3)OCO4)SC2)cc1 | -16.3% | 7.8% | 12.6µM* | -25.0% | ? | -6.4%
CCN(CC)c1ccc(/C=C/C(=O)C2C(=O)C=C(C)OC2=O)cc1 (centres undefined) | 8.91µM* | 34.0% | ? | 19.5% | ? | 284.5%
Cc1ccccc1-c1noc(-c2ccc(N3CCN(c4ccccc4)CC3)c([N+](=O)[O-])c2)n1 | -4.0% | -2.6% | 3.4%[46.1 µM] | 3.8% | 9.9%[46.1 µM] | -7.2%
COC(=O)C1=C(C)NC(C)=C(C(=O)OC)C1c1cc2cc(C)ccc2[nH]c1=O | ? | -22.7% | ? | -12.6% | 8.6% | -13.2%
CCOc1ccccc1N(C)C(=O)Cn1ncc2c([nH]c3ccccc32)c1=O | 4.4% | -16.9% | 6.31µM* | -12.7% | -19.6%[46.1 µM] | -6.6%
Nc1ccc(Cc2ccc(C=O)cc2)cc1 | . | . | . | i | . | -15.1%
COc1ccc(CCNC(=O)c2nc(SCc3ccccc3F)ncc2Cl)cc1OC | 0.2% | ? | ? | i | ? | -24.6%
CCOc1ccc2c(c1)/C(=C(\C(Cl)=C(Cl)Cl)[N+](=O)[O-])N2 | 5.62µM* | 0.0% | . | . | . | .
Cn1c(=O)c(C(=O)c2ccccc2)nc2ccccc21 | 7.8%[11.4 µM] | 4.8% | -5.6% | . | 18.0% | -26.4%
Cc1cc(C)cc(NC(=O)CN2C(=O)COc3ccc(S(=O)(=O)Nc4ccccc4)cc32)c1 | 0.6% | -2.5% | . | -16.4% | -10.9%[46.1 µM] | -3.0%
CCOc1ccc(C(=O)Nc2cnn(Cc3ccc(Cl)c(Cl)c3)c2)cc1 | -17.9% | ? | ? | . | ? | .
CCSc1ncc(Cl)c(C(=O)Nc2ccc(S(=O)(=O)Nc3nccc(C)n3)cc2)n1 | 3.3% | 48.6% | ? | -15.8% | 1.1%[46.1 µM] | -5.5%
CCC(=O)NC(c1ccc(Cl)cc1Cl)c1ccc2cccnc2c1O (centres undefined) | 0.5% | -6.3% | 11.2µM* | 2µM* | ? | ?
Cc1cc(=O)oc2ccc(OCC(=O)N3CCC(C)CC3)cc12 | 17.8µM* | 1.3% | 0.2% | . | 15.7% | -11.5%
CCC(C(=O)Nc1cccc(S(=O)(=O)N(C)c2ccccc2)c1)c1ccccc1 (centres undefined) | 0.7% | 0.0% | ? | -13.3% | 11.2µM* | -20.2%
COc1ccc(NC(=S)Nc2ccc3nsnc3c2)cc1 | 39.8µM* | 27.7% | ? | i | 19.9% | -7.4%
CSc1cccc(NC(=S)N2CCC(c3ccccc3)C2)c1 (centres undefined) | 2.6% | 14.6% | ? | -1.3% | ? | -13.8%
CCN(CC)c1ccccc1 | -3.8% | -22.8% | -0.2% | i | . | -1.1%
O=C(Nc1nc(-c2ccc(F)cc2)cs1)C1CCN(C(=O)c2ccc(F)cc2)CC1 | -7.4% | 11.2µM* | 11.2µM* | ? | -28.0%[46.1 µM] | ?
Cc1ccc(Nc2nc(CSc3nnc(-c4ccncc4)n3C)cs2)cc1 | -9.9% | -39.6% | ? | i | ? | -19.2%
COc1cccc(N/N=C/c2cccc(Br)c2O)c1 | 35.5µM* | 23.0% | 11.2µM* | ? | 0.1% | -7.3%
CCC(NC(C)C)C(O)c1ccc(O)c(O)c1 (centres undefined) | ? | -12.6% | -1.3% | -12.6% | ? | -11.6%
Nc1ccc2nc(-c3ccc(O)cc3)sc2c1 | -12.6% | ? | . | 21.7% | ? | 11.2%
O=[N+]([O-])c1c(NCCCO)cc(SCc2ccco2)c2nonc12 | 3.16µM* | 0.0% | 1.5% | -4.4% | 0.4% | -16.4%
COc1ccc(C(CNC(=O)c2cccc(Br)c2)N2CCCC2)cc1 (centres undefined) | -12.2% | -1.3% | 11.6µM* | . | ? | .
SMILES | Sm TGR block | FMDV antiviral | MARV entry inh | VACV mCherry inh | LASV entry inh | VACV Venus inh
Cc1ccc2c(c1)CC1(CN2C)C(=O)OC(C)(C)OC1=O | -2.6% | -10.0% | -14.6% | 7.08µM* | 1.3% | 10µM*
Cc1cc(N/N=C/c2ccc(O)cc2O)nc(-c2ccccc2O)n1 | -7.3% | 0.0% | ? | 2.82µM* | ? | 6.31µM*
CCOC(=O)c1cccc(NC(=O)NC(C)c2c(-n3cccc3)sc3c2CCN(C)C3)c1 (centres undefined) | -18.5% | 21.8% | . | -23.5% | -25.7%[46.1 µM] | -15.2%
CCN(CC)c1ccc(C(=C2C=CC(=[N+](CC)CC)C=C2)c2ccccc2)cc1 | . | 3.55µM* | ? | ? | 0.562µM* | 2µM*
CCCCNc1nc2c(S(=O)(=O)c3ccc(Br)cc3)nnn2c2ccsc12 | 1.0% | -22.3% | . | -5.9% | 24.9%[46.1 µM] | -22.7%
Cc1cc(C)c(C(=O)/C=C/c2cccs2)c(=O)[nH]1 | -3.4% | 35.8% | . | . | . | .
CCOC(=O)CC(NC(=O)Cc1cccs1)c1ccccc1Cl (centres undefined) | 89.1µM* | 41.4% | -1.1% | -3.6% | -4.0% | -4.4%
CC1CCN(S(=O)(=O)c2cc(C(=O)N3CCN(c4ncccn4)CC3)ccc2Br)CC1 | 4.8% | 20µM* | ? | -14.4% | ? | -24.7%
CCOC(=O)c1nnn(-c2nonc2-n2cccc2)c1C | -26.5% | 3.3% | 1.7%[46.1 µM] | . | 14.6% | -4.8%
COC(=O)c1ccc(CSC(=N)N)o1 | -0.7% | ? | ? | -19.1% | ? | -15.4%
CCCCc1c(-c2ccccc2OC)ncn1CCc1ccc(Cl)cc1 | . | ? | . | -26.3% | . | ?
Oc1ccccc1/C=N/c1c(-c2ccco2)nc2ccccn12 | 50.1µM* | 1.3% | 19.9% | . | ? | .
CCOc1cccc(CC(=O)N2CCc3c([nH]c4ccccc34)C2c2ccc(SC)cc2)c1OCC (centres undefined) | 7.9% | 0.0% | ? | -15.9% | ? | -13.0%
Cc1ccc(C)c(N2CCN(C(=O)CCc3nnc4n(C)c(=O)c5ccccc5n34)CC2)c1 | 2.6% | -18.3% | 8.9%[46.1 µM] | -12.7% | . | -6.6%
O=C(CNc1ccccc1)N/N=C/c1ccc([N+](=O)[O-])o1 | ? | -4.4% | 18.3µM* | . | ? | .
O=C(O)/C=C/C(=O)Nc1ccccc1-c1ccccc1 | 10µM* | -27.2% | 8.9% | . | 14.8% | -0.1%
CCCCCC/C=C\CCCCCCCc1cccc(O)c1C(=O)O | . | -5.9% | . | i | . | -11.6%
CC(C)(Oc1ccc(Cl)cc1)C(=O)Nc1nnc2n1CCS2 | 0.9% | 0.1% | . | -10.2% | 1.9%[46.1 µM] | -0.9%
Cc1nn(CCO)c2nc(-c3cccs3)cc(C(F)(F)F)c12 | 25.1µM* | -21.7% | -13.8% | -16.9% | ? | -23.7%
Cc1nn(-c2ccccc2)c(C)c1/C=N/n1c(-c2ccccc2Br)n[nH]c1=S | 6.8% | -10.3% | ? | -7.2% | 12.6µM* | -15.6%
CSc1nc(NCC(C)O)c2c3c(sc2n1)CN(C)CC3 (centres undefined) | -19.5% | -4.3% | . | -13.0% | . | -15.2%
COc1ccc(OC)c(-c2ccnc(-n3ncc(C(=O)N4CCN(CCO)CC4)c3C3CC3)n2)c1 | . | -8.4% | . | -11.4% | . | -4.2%
O=C(c1ccc(CNS(=O)(=O)c2ccc(Br)cc2)cc1)N1CCC2(CC1)OCCO2 | -11.9% | 0.9% | ? | -15.4% | 7.7% | -8.3%
CCOc1ccccc1C(=O)Nc1ccc2nc3n(c(=O)c2c1)CCCCC3 | -10.7% | 3.1% | . | . | . | .
CCOC(=O)N1CCC(NC(=O)CS(=O)Cc2nc(-c3ccc(Cl)cc3)oc2C)CC1 (centres undefined) | 39.8µM* | ? | . | . | . | .
CCN1C(=O)[C@@H]2[C@H]3[C@H](O)[C@H](O)CC(=NO[C@@H](C)c4cn([C@H](CO)Cc5ccccc5)nn4)[C@@H]3CC[C@H]2C1=O | . | . | -3.3%[14.2 µM] | . | ? | .
Oc1c(Br)cc(Br)cc1CNc1cnc2ccccc2c1 | 12.6µM* | -18.5% | . | . | . | .
CCOC(=O)C1CCN(CC(=O)c2c(C)[nH]c3ccccc23)CC1 | 35.5µM* | -7.9% | 0.9% | . | 7.5% | -5.7%
